Assay outcomes: PubChem BioAssay, National Center for Advancing Translational Sciences (NCATS)
Methyltransferases: Primary Screen for Target Class Profiling of Small Molecule Inhibitors of Methyltransferases | purified enzyme, MTase-Glo SAH luminescence; active compounds read low | calls only at 40 µM | hit rate 3.9% among 25,000 | AID 1745853, 2022; call rule not given here
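Each enzyme was reacted with SAM and its substrate, with compounds tested once at 40 uM; SAH formed was read by MTase-Glo luminescence.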
An asterisk follows results filed as active; i = inactive; + = active, no number. Many of the other results were omitted from the sample, so hits are more common in it than they were. % is scaled to controls: 0 for no effect and ±100 for the full control effect.

SMILES	Methyltransferases
CCCC1c2ccc(C)n2CCN1C(=O)Nc1ccc(C)cc1Cl (stereo not drawn)	i
O=C(O)CCCc1c[nH]c2ccccc12	i
COc1c(-c2ccc(O)cc2)cc(OC)c2c1oc1cc(O)c(OC3OC(CO)C(O)C3O)cc12 (stereo not drawn)	i
Fc1ccccc1C1Nc2ccc(Br)cc2C2C=CCC21 (stereo not drawn)	i
Cc1noc(C)c1-c1cc2c(cc(C)n2C)c(N2CCN(c3ccccn3)CC2)n1	i
O=C1CCN(Cc2ccncc2)CCCC(C(=O)NCCCN2CCCC2=O)CCN1 (stereo not drawn)	i
CC1CCC/C=C/C(=O)c2c(O)cc(O)cc2CC(=O)O1 (stereo not drawn)	i
CCc1ccccc1NC(=O)CSc1nnc2n(CCC(C)C)c(=O)c3ccccc3n12	i
Cc1nc(C2CC(O)C2)cc(N2CCC(c3nncn3C)CC2)n1 (stereo not drawn)	i
Cc1ccccc1-c1cc(O)c2c(c1)CN(C(=O)C1CCNCC1)CCO2	i
Cc1[nH]c(=O)c(C#N)cc1-c1ccc2nccn2c1	+
CC(=O)N1CCCC(c2[nH]ccc2C(=O)N2CCN(c3ccccc3)CC2)C1 (stereo not drawn)	i
CCN(CC)c1ccc2c(O)c(C=Nc3ccc(CC(=O)O)c(-c4c5c(nc6ccccc46)CCC(C(=O)NN)C5)c3)c(=O)oc2c1 (stereo not drawn)	+
CC1(C)CCCC2(C)C(C(=O)O)=CCC12 (stereo not drawn)	i
CCCn1c(=O)c2ccc(C(=O)NC(C)C)cc2n2c(=O)n(CC(=O)Nc3ccc(C)cc3Cl)nc12	i
Cn1cccc1CN1C[C@@H](CO)[C@H](c2ccncc2)C1	i
CCOCCCNc1nc2c(S(=O)(=O)c3ccc(C)c(C)c3)nnn2c2ccccc12	i
COc1cc(O)c2c(c1Cl)CC(C)OC2=O (stereo not drawn)	i
O=C(CCc1nnc2n(Cc3ccc(Cl)cc3)c(=O)c3ccccc3n12)NCCCN1CCOCC1	i
CC(C)NC(=O)c1ccc2c(=O)n(Cc3ccccc3)c3nnc(SCC(=O)NC4CCCC4)n3c2c1	i
O=C(Nc1cccc(Cl)c1)N1Cc2c(sc3c2CCCC3)-n2cccc2C1c1cccc(F)c1 (stereo not drawn)	i
N[C@@H](Cc1ccc(O)c(I)c1)C(=O)O	i
Cc1ccc2[nH]c(=O)c(CCC(=O)NCc3ccco3)cc2c1	i
COCCOc1ccc2c(c1)ncn2-c1ccc2cccc(N3CCC(N)CC3)c2n1	+
Cc1ccc(C(N)=O)cc1Nc1nccc(-c2cn(C(C)C)c3cnccc23)n1	+
SMILES	Methyltransferases
c1ccc(-c2nnn3c2nc(N2CCCCC2)c2ccccc23)cc1	i
CS(=O)(=O)c1ccc(-n2nc(C(F)(F)F)cc2-c2ccc(F)cc2)cc1	i
O=C(NCCc1ccccc1)Nc1cccn2ncnc12	i
COc1ccc(/C=C/C(=O)O[C@@H]2[C@@H](O[C@@H]3O[C@H](CO)[C@@H](O)[C@H](O)[C@H]3O)[C@@H](O)[C@H](O[C@H]3C4C=CO[C@@H](O[C@@H]5O[C@H](CO)[C@@H](O)[C@H](O)[C@H]5O)C4[C@@]4(CO)O[C@@H]34)O[C@H]2C)cc1 (stereo partly drawn)	i
c1ccc(CNc2nc(-c3ccccc3)no2)cc1	i
Cc1ccc(C)c(S(=O)(=O)c2nnn3c2nc(NCCc2c[nH]c4ccccc24)c2ccccc23)c1	i
O=C(c1ccc(Cl)cc1)N1CCC2(CC1)CC(c1ccccc1)=NO2	i
O=C(O)C[C@@H]1CCN(C(=O)Nc2ccc(C(F)(F)F)cc2)C[C@@H]1CCN1C[C@@H]2C[C@H](C1)c1cccc(=O)n1C2	i
O=C(O)c1ccc2c(c1)C1C=CCC1C(c1ccc(Cl)cc1)N2 (stereo not drawn)	+
O=C(CCc1nnc2n(Cc3ccccc3Cl)c(=O)c3ccccc3n12)NCCN1CCOCC1	i
CCCN(CC1CC1)c1nc(C)nc(Nc2c(Cl)cc(Cl)cc2Cl)c1Cl	i
CN(C)C(=O)C(O)C(Cc1ccccc1)NC(=O)c1cc2cc(Cl)ccc2[nH]1 (stereo not drawn)	i
CCCC1c2cccn2CCN1C(=O)Nc1cccc(SC)c1 (stereo not drawn)	i
Cc1noc(C)c1C(=O)N1CCN(c2ccc(C=O)cc2)C(=O)C1	i
CC(=O)/C=C/C1(O)C(C)=CC(=O)CC1(C)C (stereo not drawn)	i
CN1CCN(C2=Nc3ccccc3Nc3ccc(OS(=O)(=O)C(F)(F)F)cc32)CC1	i
Cc1ccc(C)c(NC(=O)Cn2ccn3nc4c(c3c2=O)CCCCC4)c1	i
Cc1ccccc1NC(=O)Cn1nc2n(CC(C)C)c(=O)c3ccc(C(=O)NC4CCCC4)cc3n2c1=O	i
Cc1cc(C)c(S(=O)(=O)NCCc2nc(-c3ccc(F)cc3)n[nH]2)cc1C	i
COC(=O)CNC(=O)c1nc(-c2ccc(Cl)cc2)c2ccccn12	i
CC(N)(C(=O)O)c1ccc(C(=O)O)cc1 (stereo not drawn)	i
NS(=O)(=O)c1cccc2c1c([N+](=O)[O-])cc1nc(O)c(O)nc12	+
CSc1ccc(CCNC(=O)c2cc3n(n2)CC(C)(C(=O)NC2CCCC2)N(C)C3=O)cc1 (stereo not drawn)	i
O=C(NCc1cc(F)ccc1F)[C@@H]1CNC[C@H]1COc1cccnc1	i
c1csc(CN2CCC(Oc3ccccc3-c3nc(-c4cnccn4)no3)C2)c1 (stereo not drawn)	i
SMILES	Methyltransferases
COC(=O)CC[C@@H](C)[C@H]1CC[C@H]2[C@@H]3CC(=O)[C@H]4C[C@H](OC(C)=O)CC[C@]4(C)[C@H]3CC[C@]12C	i
CC1(C(=O)NC2CCCCCC2)Cn2c(cc3occc32)C(=O)N1Cc1ccccc1F (stereo not drawn)	i
COc1ccc(OC)c(CN2CCC3(CC2)Nc2ccccc2NC3=O)c1	i
O=C1Cc2c([nH]c3ccc(Br)cc23)-c2ncccc2N1	+
O=C1NC2(Cc3ccccc31)CN(C(=O)c1ccccc1Cl)C2	i
Nc1cccc(-c2cc3c(Oc4cccc(O)c4)ncnc3[nH]2)c1	+
CC(C)(C[C@@](O)(Cc1cc2ccncc2[nH]1)C(F)(F)F)c1cc(F)ccc1O	+
CC1CCCCN1CCNC(=O)CCc1nnc2n(Cc3ccc(F)cc3)c(=O)c3ccccc3n12 (stereo not drawn)	+
CCOc1ccc(S(=O)(=O)NCc2ccncc2)cc1	i
O=C1Cc2c(-c3ccccc3OCc3ccccc3)n[nH]c2CN1CC1CCOCC1	i
COc1cccc(C2c3cccn3-c3sc4c(c3CN2C(=O)NCc2ccccc2)CCCC4)c1 (stereo not drawn)	i
CC(=O)Nc1c2n(c3ccccc13)CC(C)(C(=O)NC1CCCCC1)N(C1CCCCCC1)C2=O (stereo not drawn)	i
